# Screens (PubChem)
# This is a sample that favours compounds with a hit; in the whole collection about 18% have one here.
# LDHA inh: qHTS assay for inhibitors of human lactate dehydrogenase. L-lactate dehydrogenase A chain (Homo sapiens), P00338. purified LDHA, NADH/diaphorase-resazurin fluorescence; stronger effect = lower value. activity change, % (values are at about 110 or 230 µM). 480,000 tested, 0.15% active; in the data active means activity change below about -30%; inconclusive means mostly about -25% to -30%;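 further: plate controls were DMSO wells for no effect and wells without enzyme for full effect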
#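 Human LDH5 (2 nM) was incubated with 0.06 mM NADH and 0.2 mM pyruvate for 5 min at room temperature in Tris pH 7.4. Remaining NADH was coupled through diaphorase/resazurin, and resorufin fluorescence was read at 0 and 20 min.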
# RORg inh: qHTS for inhibitors of ROR gamma transcriptional activity; Drosophila S2 Gal4-RORgamma UAS-luciferase reporter, 20 h; Potency, µM (highest dose often 53.6 µM), for inactives: at the top dose activity change, negative = inhibition, hits mostly inhibitors; 310,000 tested, 5.4% active; further: potency means the concentration at half of the fitted maximal effect; nearly all actives have a fitted effect of over 60% in size
# Target sequence (P51450 whole entry, looked up, the tested form may be a part): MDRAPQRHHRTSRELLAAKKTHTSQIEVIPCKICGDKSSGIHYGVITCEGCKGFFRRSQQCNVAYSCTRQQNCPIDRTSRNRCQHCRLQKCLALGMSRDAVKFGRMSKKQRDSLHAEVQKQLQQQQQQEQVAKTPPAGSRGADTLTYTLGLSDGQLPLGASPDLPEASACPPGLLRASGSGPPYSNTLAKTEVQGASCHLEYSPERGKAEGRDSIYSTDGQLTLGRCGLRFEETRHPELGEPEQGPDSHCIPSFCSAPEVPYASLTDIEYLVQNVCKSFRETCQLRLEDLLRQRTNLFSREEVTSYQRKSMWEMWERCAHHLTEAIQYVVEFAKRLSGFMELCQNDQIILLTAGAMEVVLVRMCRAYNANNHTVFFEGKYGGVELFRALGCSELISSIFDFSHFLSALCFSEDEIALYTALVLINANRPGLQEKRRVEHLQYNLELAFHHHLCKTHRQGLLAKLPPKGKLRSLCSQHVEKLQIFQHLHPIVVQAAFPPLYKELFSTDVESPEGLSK
#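 Luciferase reporter read in Schneider cells carrying Gal4-RORγ (mouse) and UAS-Photinus luciferase; cells given compound 1 h before 700 uM copper sulfate induction, then incubated 20 h at ambient temperature.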
# IL1B secr inh: qHTS for Inhibitors of Inflammasome Signaling: IL-1-beta AlphaLISA Primary Screen; THP-1 LPS/ATP IL-1B secretion, AlphaLISA, 16 h; stronger effect = lower value; 360,000 tested, 4.7% active; activity change, % at 57.5 µM; in the data active means activity change below about -50%; inconclusive means mostly about -30% to -49%
#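 Secreted IL-1B measured by AlphaLISA bead assay after 16 h compound exposure of THP-1 cells; compounds (final up to 57.5 uM) added 1 h before LPS (250 ng/mL) and ATP (1.25 mM) stimulation; lower signal means less secretion.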
# TDP1 cell noCPT: qHTS for Inhibitors of human tyrosyl-DNA phosphodiesterase 1 (TDP1): qHTS in cells in absence of CPT. DT40 Tdp1-/- hTDP1 cells, no CPT, ATP luminescence, 48 h. Potency, µM (highest dose often 46.2 µM), for inactives: at the top dose activity change, negative = growth inhibition, actives largely listed as inhibitors. 420,000 tested, 15% active. AID 686978, 2013; further: potency means the concentration at half of the fitted maximal effect; nearly all actives have a fitted effect of over 55% in size
#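 Readout: luminescence from CellTiter-Glo after 30 min in the dark at RT. Cells: DT40 Tdp1-/- with stable hTDP1, 400/well. Exposure: compounds alone, ≥48 hr, 37 °C.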
# Gal4-VP16 FLuc: VP16 counterscreen qHTS for inhibitors of ROR gamma transcriptional activity. AID 2546, 2010. 310,000 tested, 3.5% active. Potency, µM (doses to about 53.6 µM), without a hit: at the highest dose activity, negative = inhibition, actives largely listed as inhibitors. Drosophila S2 Gal4-VP16 UAS-luciferase, luminescence, 20 h;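 further: Gal4-VP16 expression switched on by copper sulfate through the metallothionein promoter; potency means the concentration at half of the fitted maximal effect; nearly all actives have a fitted effect of over 50% in size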
# DT40 TDP1 CPT: qHTS for Inhibitors of human tyrosyl-DNA phosphodiesterase 1 (TDP1): qHTS in cells in presence of CPT; chicken DT40 Tdp1-/-;hTDP1 cells + 20 nM CPT, ATP luminescence, 48 h; Potency, µM (titrated, usually from 46.2 µM), for the others: at the highest dose activity change, negative = growth inhibition, usual class: inhibitors; 420,000 tested, 12% active; AID 686979, 2013; further: potency means the concentration at half of the fitted maximal effect; nearly all actives have a fitted effect of over 55% in size
#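 Chicken DT40 Tdp1-/- cells complemented with human TDP1, 400 cells/well, exposed to compounds plus 20 nM camptothecin for at least 48 h at 37 C; viability read as ATP content by CellTiter-Glo luminescence.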
# An asterisk follows results filed as active; i = inactive; ? = inconclusive; . = no result shown; [ ] = remark or other dose. Unless noted, the call rests on the fitted dose curve; in most records, active means well fitted curve in the direction sought with a large enough effect; inconclusive means small, poorly fitted or top-dose-only effect, or another doubt; inactive means no such curve, though single readings can be large; an effect the other way counts as inactive or inconclusive. Unless noted, on the % scale 0 is the no-effect control and ±100 the full control effect.
SMILES,LDHA inh,RORg inh,IL1B secr inh,TDP1 cell noCPT,Gal4-VP16 FLuc,DT40 TDP1 CPT
COCCCNC(=O)C[C@H]1C[C@H](C(=O)N(C(C)C)C(C)C)[C@@]2(C)c3[nH]c4ccc(Cl)cc4c3CCN2C1=O,1,.,5,8.2µM*,.,12µM*
Cc1ccc(SCC(c2ccccc2)N2CCN(CC(C)C)CCC2=O)cc1 (stereo unspecified),.,22%,.,.,-15%,.
Cc1ccc(NCc2cccn2-c2nnc(N3CCC(C(=O)NCc4ccc(F)cc4)CC3)s2)cc1,-11,.,.,18µM*,.,?
Cc1cc(NC(=O)CN(c2cccc(C)c2C)S(=O)(=O)c2ccccc2)ccc1Br,-2,.,.,16µM*,.,18µM*
CC(C)(C)OC(=O)N(CCc1ccccc1)Cc1ccccc1OCc1cccc(NC(=O)C2CC2)c1,0,.,-8,?,.,?
CC(Cc1cccs1)NC(=S)Nc1ccc(F)cc1 (stereo unspecified),-6,3.2µM*,-1,?,16µM*,?
COc1ccc(N(CC(=O)Nc2ccc3c(c2)OCO3)S(=O)(=O)c2ccccc2)c(OC)c1,-4,6%,-17,18µM*,2%,21µM*
CSc1nc(C)c(CCC(=O)NC(c2ccc(Cl)cc2)C(C)C)c(C)n1 (stereo unspecified),-6,.,.,.,.,.
COc1ccc(NC(=O)CSc2nc3ccccc3nc2N2CCCCC2)cc1,-7,-28%,21,?,-2%,?
CCNc1nc(NCC)nc(N(C)N)n1,1,7.1µM*,10,?,?,?
Cc1cc(C)c2c(c1)[C@@H]1C=CC[C@@H]1[C@H](c1ccc(S(=O)(=O)N3CCOCC3)cc1)N2,0,-1%,-17,18µM*,?,16µM*
O=c1c2ccccc2[nH]c(=S)n1CCN1CCN(Cc2ccccc2)CC1,-6,35µM*,-6,-17%,?,-6%
COc1cc(/C=C/C(=O)c2cccs2)cc(OC)c1OC,.,7.9µM*,.,1.5µM*,?,3.8µM*
O=C(NCc1nc2ccccc2[nH]1)c1ccc([N+](=O)[O-])cc1,-1,-10%,3,6%,-6%[10 µM],10%
CC(C)(C)c1ccc(NC(=O)N2CCN(c3ccc([N+](=O)[O-])cn3)CC2)cc1,-6,40%,.,8.2µM*,?,3.3µM*
COc1cccc(-c2nc(CS(=O)(=O)CC(=O)Nc3cc(OC)ccc3OC)c(C)o2)c1,-3,2%,-5,5.8µM*,3%,?
O=C(Nc1cccnc1)c1cccs1,-2,24%,22,0.37µM*,-4%,0.33µM*
CNC(=S)N1N=C(c2ccc(Br)cc2)CC1c1ccc(Br)cc1 (stereo unspecified),-8,-23%,?,12µM*,3%,15µM*
CSc1ccc(CCNC(=O)CN2C(=O)c3cccnc3Oc3ccc(C)cc32)cc1,-9,-4%,-18,29µM*,-10%,?
O=S(=O)(c1ccc(Sc2nnnn2C2CCCC2)nc1)N1CCCC1,-2,.,.,.,.,.
Cc1cc(OCc2cc(C(=O)N(C)Cc3ccccn3)no2)cc(C)c1Cl,-5,20%,i,?,?,?
COc1ccc(Cl)cc1NC(=O)c1noc(C)c1[N+](=O)[O-],5,?,5,2.3µM*,?,2.9µM*
CN1CCC(N(C)C(=O)/C(C#N)=C/c2ccccc2)CC1,-1,-25%,-18,0%,7%,-25%
CCS(=O)(=O)c1ccc(-c2csc(-c3ccc(Cl)cc3)n2)c(Cl)c1Cl,0,29%,19,?,-1%[0.365 µM],?
CCCn1nc(C(=O)NCC(=O)Nc2ccc(F)c(F)c2)c2ccccc2c1=O,-1,.,.,.,.,.
SMILES,LDHA inh,RORg inh,IL1B secr inh,TDP1 cell noCPT,Gal4-VP16 FLuc,DT40 TDP1 CPT
COCCn1c(=NC(=O)/C=C/c2cccs2)sc2cc(NC(C)=O)ccc21,-5,15%,0,23µM*,-5%,?
CCc1ccccc1NC(=O)CSc1nc2c(oc3ccccc32)c(=O)n1-c1ccccc1F,-18,.,.,18µM*,.,?
COc1cc2c(cc1NC(=O)CSc1ccc(Cl)cc1)oc1ccccc12,-1,6%,-5,?,-9%,-32%
Cc1cccc(-n2c(SCc3nc(-c4ccccc4C)no3)nnc2-c2ccccc2)c1,-3,.,.,?,.,0%
COc1ccc(OC(=O)CSc2nnc(-c3ccc(F)cc3)o2)cc1,1,.,.,-27%,.,-2%
O=C1CCC[C@@H]2C[C@@]3(C[C@@H]4CCN1[C@H]24)Nc1cc(Cl)ccc1NC3=NC1CCCCC1,9,.,23,?,.,?
CN(C)c1ccc(C=Nc2ccc(I)cc2)cc1,5,.,.,.,.,.
O=C(CCC1CCCN(C(=O)c2cc3ccccc3o2)C1)NCc1ccc(F)c(F)c1 (stereo unspecified),-1,.,0,16µM*,.,16µM*
Cc1ccc2c(c1)cc(C(=O)NCCN(C)C)n2C,-2,.,.,.,.,.
CCCCCCSc1cccc(-c2nc3ccc(C)cn3c2NC2CCCCC2)c1,-8,.,-4,?,.,?
COc1ccc(OCC(O)Cn2c(Nc3cccc(C)c3)nc3c2c(=O)n(C)c(=O)n3C)cc1 (stereo unspecified),-2,9%,33,15µM*,-12%,?
COc1ccc(S(=O)(=O)c2c(C(=O)c3ccc(C)c(C)c3)cnc3ccc(F)cc23)cc1,4,.,.,6.5µM*,.,7.3µM*
COc1ccc(/C=C/C(=O)Oc2ccc(Br)cc2)cc1,-15,.,.,.,.,.
O=C(NC(=S)Nc1ccc(Br)cc1)C1CCC1,-2,6.3µM*,-12,8%,7.9µM*,-12%
O=[N+]([O-])c1ccc(O)c(Nc2ncnc3ccc(Br)cc23)c1,-11,?,27,12µM*,-20%,-20%
CS(=O)(=O)Nc1cccc(-c2ccc3ncnc(N4CCOCC4)c3c2)c1,.,?,.,13µM*,1%,4.1µM*
CCOC(=O)N1CCC(NC(=O)c2ccc3c(c2)N(Cc2ccc(F)cc2)CCS3)CC1,0,23%,-8,23µM*,-12%,23µM*
CC(NC(=O)c1ccc(Cl)o1)c1ccc(C(F)(F)F)cc1 (stereo unspecified),7,.,.,.,.,.
Cc1ccc(C(=O)NC2c3ccccc3-c3ccccc32)cc1,-2,?,14,3.7µM*,1%,2.9µM*
COc1ccc(C2OCC3OC(OC)C(OCc4ccccc4)C(O)C3O2)cc1 (stereo unspecified),-1,.,.,.,.,.
O=C1NC[C@H](Cc2ccccc2)N(C[C@@H]2CCCN2C[C@H](Cc2ccc(O)cc2)N2C[C@H](Cc3ccc(O)cc3)N(CC3CCCCC3)C(=O)C2=O)C1=O,-2,.,?,23µM*,.,?
